Measured values taken from PubChem BioAssay AID1159580 (chemical genetic matrix, 2015).
Several values for one entry are separate records, joined by “and”; a condition that tells them apart may be missing. Equal entries are not always repeated. Out of some 5,500 compounds screened, about 2,000 (36%) were called active. Roughly 18% stayed inconclusive and do not appear here. Cut-off read from the data, not from the text of the source: active = normalized growth mostly below about 0.91 (no sharp cut-off); inconclusive = no clear call, values can overlap the other calls; inactive = mostly above about 0.92. Some of the results follow.

Assay: chemical genetic growth profiling, strain panel (AID 1159580);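 note: tested at 20 µM; growth read once vehicle control cultures reached saturation at 30 °C; 1 = growth at the plate median or of vehicle wells; lower values mean less growth of the strain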
Settings: growth OD

Measured: normalized growth

CCCCC1C(=O)N(c2ccccc2)N(c2ccccc2)C1=O
inactive: S. cerevisiae deletion strains, locus YJR075W, strain HOC1, hits give low values 1 | S. cerevisiae deletion strains, locus YKL009W, strain mrt4, hits give low values 0.98 | S. cerevisiae deletion strains, locus YKL068W, hits give low values 0.963 | S. cerevisiae deletion strains, locus YKL085W, strain MDH1 (second series), hits give low values 0.959 | S. cerevisiae deletion strains, locus YKL085W, strain MDH1, hits give low values 0.959 | S. cerevisiae deletion strains, locus YKL160W, strain elf1, hits give low values 1.01 | S. cerevisiae deletion strains, locus YKL190W, strain CNB1, hits give low values 0.972 | S. cerevisiae deletion strains, locus YKR001C, strain vps1, hits give low values 0.994 | S. cerevisiae deletion strains, locus YKR026C, strain gcn3, hits give low values 0.988 | S. cerevisiae deletion strains, locus YKR091W, strain srl3, hits give low values 0.986 | S. cerevisiae deletion strains, locus YLL001W, strain dnm1, hits give low values 0.992 | S. cerevisiae deletion strains, locus YLL026W, hits give low values 0.99 | S. cerevisiae deletion strains, locus YLL041C, strain sdh2, hits give low values 0.985 | S. cerevisiae deletion strains, locus YLR027C, strain aat2, hits give low values 0.987 | S. cerevisiae deletion strains, locus YLR039C, strain RIC1, hits give low values 0.895 | S. cerevisiae deletion strains, locus YLR058C, strain SHM2, hits give low values 0.987 | S. cerevisiae deletion strains, locus YLR102C, strain apc9, hits give low values 0.983 | S. cerevisiae deletion strains, locus YLR113W, strain HOG1, hits give low values 0.899 | S. cerevisiae deletion strains, locus YLR221C, strain rsa3, hits give low values 1.02 | S. cerevisiae deletion strains, locus YLR258W, strain gsy2, hits give low values 0.993 | S. cerevisiae deletion strains, locus YLR262C, strain YPT6 (second series), hits give low values 0.93 | S. cerevisiae deletion strains, locus YLR262C, strain YPT6, hits give low values 0.893 | S. cerevisiae deletion strains, locus YLR268W, strain sec22, hits give low values 1.06 | S. cerevisiae deletion strains, locus YLR320W, strain mms22, hits give low values 1.02 | S. cerevisiae deletion strains, locus YLR330W, strain CHS5, hits give low values 0.984 | S. cerevisiae deletion strains, locus YLR342W, strain FKS1 (second series), hits give low values 0.994 | S. cerevisiae deletion strains, locus YLR342W, strain FKS1, hits give low values 0.978 | S. cerevisiae deletion strains, locus YLR357W, strain rsc2, hits give low values 1.04 | S. cerevisiae deletion strains, locus YLR370C, strain arc18, hits give low values 0.973 | S. cerevisiae deletion strains, locus YLR371W, strain rom2, hits give low values 1 | S. cerevisiae deletion strains, locus YLR384C, strain iki3, hits give low values 0.996 | S. cerevisiae deletion strains, locus YLR418C, strain cdc73, hits give low values 0.995 | S. cerevisiae deletion strains, locus YML016C, strain PPZ1, hits give low values 0.98 | S. cerevisiae deletion strains, locus YML032C, strain rad52, hits give low values 1.02 | S. cerevisiae deletion strains, locus YML120C, strain ndi1, hits give low values 0.999 | S. cerevisiae deletion strains, locus YML124C, strain tub3, hits give low values 0.982 | S. cerevisiae deletion strains, locus YMR058W, strain fet3, hits give low values 0.993 | S. cerevisiae deletion strains, locus YMR078C, strain ctf18, hits give low values 0.988 | S. cerevisiae deletion strains, locus YMR125W, strain sto1, hits give low values 0.989 | S. cerevisiae deletion strains, locus YMR129W, hits give low values 0.986 | S. cerevisiae deletion strains, locus YMR205C, strain PFK2, hits give low values 0.989 | S. cerevisiae deletion strains, locus YMR223W, strain ubp8, hits give low values 0.967 | S. cerevisiae deletion strains, locus YMR231W, strain pep5, hits give low values 0.996 | S. cerevisiae deletion strains, locus YMR263W, strain SAP30, hits give low values 0.997 | S. cerevisiae deletion strains, locus YMR307W, strain GAS1, hits give low values 0.971 | S. cerevisiae deletion strains, locus YNL067W, strain RPL9B, hits give low values 1.02 | S. cerevisiae deletion strains, locus YNL071W, strain lat1, hits give low values 0.994 | S. cerevisiae deletion strains, locus YNL128W, strain TEP1, hits give low values 0.99 | S. cerevisiae deletion strains, locus YNL153C, strain GIM3, hits give low values 1.04 and 1 | S. cerevisiae deletion strains, locus YNL175C, strain NOP13, hits give low values 0.971 | S. cerevisiae deletion strains, locus YNL183C, strain NPR1, hits give low values 0.946 | S. cerevisiae deletion strains, locus YNL197C, strain WHI3, hits give low values 0.976 | S. cerevisiae deletion strains, locus YNL209W, strain ssb2, hits give low values 1 | S. cerevisiae deletion strains, locus YNL224C, strain SQS1, hits give low values 0.972 | S. cerevisiae deletion strains, locus YNL233W, strain BNI4, hits give low values 1.04 | S. cerevisiae deletion strains, locus YNL248C, strain rpa49, hits give low values 1.03 | S. cerevisiae deletion strains, locus YNL250W, strain rad50, hits give low values 0.972 | S. cerevisiae deletion strains, locus YNL271C, strain bni1, hits give low values 0.979 | S. cerevisiae deletion strains, locus YNL298W, strain CLA4, hits give low values 0.998 | S. cerevisiae deletion strains, locus YNL307C, strain MCK1, hits give low values 1.01 | S. cerevisiae deletion strains, locus YNL322C, strain KRE1 (second series), hits give low values 0.982 | S. cerevisiae deletion strains, locus YNL322C, strain KRE1, hits give low values 0.973 | S. cerevisiae deletion strains, locus YNR049C, strain mso1, hits give low values 0.985 | S. cerevisiae deletion strains, locus YNR052C, strain pop2, hits give low values 0.999 | S. cerevisiae deletion strains, locus YOL006C, strain TOP1, hits give low values 1.05 | S. cerevisiae deletion strains, locus YOL012C, strain htz1 0.887 | S. cerevisiae deletion strains, locus YOL147C, strain pex11, hits give low values 0.993 | S. cerevisiae deletion strains, locus YOR001W, strain rrp6, hits give low values 0.99 | S. cerevisiae deletion strains, locus YOR061W, strain CKA2, hits give low values 0.977 | S. cerevisiae deletion strains, locus YOR069W, strain VPS5, hits give low values 0.984 | S. cerevisiae deletion strains, locus YOR070C, strain gyp1, hits give low values 0.999 | S. cerevisiae deletion strains, locus YOR080W, strain dia2, hits give low values 0.987 | S. cerevisiae deletion strains, locus YOR083W, strain WHI5 (second series), hits give low values 0.994 | S. cerevisiae deletion strains, locus YOR083W, strain WHI5, hits give low values 1.02 | S. cerevisiae deletion strains, locus YOR106W, strain vam3, hits give low values 1.03 | S. cerevisiae deletion strains, locus YOR136W, strain idh2, hits give low values 0.982 | S. cerevisiae deletion strains, locus YOR144C, strain elg1, hits give low values 0.985 | S. cerevisiae deletion strains, locus YOR184W, strain ser1, hits give low values 1 | S. cerevisiae deletion strains, locus YOR231W, strain MKK1, hits give low values 0.933 | S. cerevisiae deletion strains, locus YOR265W, strain rbl2, hits give low values 0.988 | S. cerevisiae deletion strains, locus YOR270C, strain vph1, hits give low values 1.02 | S. cerevisiae deletion strains, locus YOR290C, strain snf2, hits give low values 1.02 | S. cerevisiae deletion strains, locus YOR316C, strain cot1, hits give low values 0.986 | S. cerevisiae deletion strains, locus YPL051W, strain arl3, hits give low values 0.992 | S. cerevisiae deletion strains, locus YPL055C, strain LGE1, hits give low values 1 and 0.997 | S. cerevisiae deletion strains, locus YPL078C, strain atp4, hits give low values 1.02 | S. cerevisiae deletion strains, locus YPL106C, strain sse1, hits give low values 1.01 | S. cerevisiae deletion strains, locus YPL240C, strain hsp82, hits give low values 0.994 | S. cerevisiae deletion strains, locus YPL241C, strain CIN2, hits give low values 0.981 and 1 | S. cerevisiae deletion strains, locus YPL256C, strain CLN2, hits give low values 0.914 | S. cerevisiae deletion strains, locus YPR119W, strain clb2, hits give low values 0.977 | S. cerevisiae deletion strains, locus YPR141C, strain kar3, hits give low values 0.961 | S. cerevisiae deletion strains, locus YPR163C, strain tif3, hits give low values 1 | S. cerevisiae deletion strains, locus YPR167C, strain met16, hits give low values 0.993 | S. cerevisiae deletion strains, strain wtn01, hits give low values 1.02 | S. cerevisiae strains, strain wild type, hits give low values 0.984
